Test results published in article PMC4336329 (PLoS ONE, 2015).
In all, about 310,000 compounds went through this assay and about 2,200 (0.71%) showed an effect of 50% or more. Effects have a minus sign here. The entries come from a sample that favours strong results as a whole.

Each compound was assayed against human ether-à-go-go-related gene (hERG) potassium channel (human, UniProt Q12809) (assay: primary screen, population patch clamp on CHO cells stably expressing hERG; higher = less effect of the substance).
human ether-à-go-go-related gene (hERG) potassium channel, sequence (Q12809 whole entry, looked up): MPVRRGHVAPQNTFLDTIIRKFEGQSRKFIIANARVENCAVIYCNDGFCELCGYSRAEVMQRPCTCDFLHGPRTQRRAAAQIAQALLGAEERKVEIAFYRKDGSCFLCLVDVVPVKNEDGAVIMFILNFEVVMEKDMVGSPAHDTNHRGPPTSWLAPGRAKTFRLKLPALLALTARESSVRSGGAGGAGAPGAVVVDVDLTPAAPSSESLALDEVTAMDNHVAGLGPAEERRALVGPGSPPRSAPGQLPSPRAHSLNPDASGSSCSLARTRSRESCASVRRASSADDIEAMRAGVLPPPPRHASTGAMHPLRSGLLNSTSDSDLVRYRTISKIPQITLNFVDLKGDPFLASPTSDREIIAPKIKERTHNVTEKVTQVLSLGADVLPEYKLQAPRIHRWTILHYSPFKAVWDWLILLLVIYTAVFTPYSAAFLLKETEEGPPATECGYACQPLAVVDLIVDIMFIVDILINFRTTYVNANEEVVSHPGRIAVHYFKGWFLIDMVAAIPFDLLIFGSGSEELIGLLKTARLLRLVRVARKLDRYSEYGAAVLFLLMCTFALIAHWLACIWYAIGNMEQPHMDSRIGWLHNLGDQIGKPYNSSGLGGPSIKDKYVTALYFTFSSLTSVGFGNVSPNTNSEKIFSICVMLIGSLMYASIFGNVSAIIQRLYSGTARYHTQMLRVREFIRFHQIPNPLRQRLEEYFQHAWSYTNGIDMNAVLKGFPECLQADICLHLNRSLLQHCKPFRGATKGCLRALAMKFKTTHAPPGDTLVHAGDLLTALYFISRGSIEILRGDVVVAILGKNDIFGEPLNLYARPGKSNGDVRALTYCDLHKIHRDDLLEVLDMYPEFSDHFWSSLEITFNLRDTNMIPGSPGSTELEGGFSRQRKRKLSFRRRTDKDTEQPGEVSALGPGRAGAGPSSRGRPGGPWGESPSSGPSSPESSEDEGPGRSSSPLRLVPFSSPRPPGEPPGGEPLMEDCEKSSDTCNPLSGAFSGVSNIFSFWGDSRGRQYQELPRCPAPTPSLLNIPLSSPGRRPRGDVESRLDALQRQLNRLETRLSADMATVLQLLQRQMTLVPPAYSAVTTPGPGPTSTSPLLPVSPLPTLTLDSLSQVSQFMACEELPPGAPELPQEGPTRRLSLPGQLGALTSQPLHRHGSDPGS

Row | SMILES | hERG current change (%, negative = inhibition) at 1uM [%]
1 | COc1ccc(CCNC(=O)c2c(C)nc3ccccn23)cc1 | 4.94
2 | CNC(=O)c1ccccc1NC(=O)C1CC(=O)N(c2ccc(OC)cc2)C1 (stereo not shown) | 9.77
3 | CCOc1cccc(/C=N/N2C(C)CCCC2C)c1O (stereo not shown) | 2.07
4 | N#Cc1cc2[nH]c3ccccc3c2[n+](-c2ccc([N+](=O)[O-])cc2)c1N.[Cl-] | -28.7
5 | Cc1cc(OCc2cccc(S(=O)(=O)N3CCOCC3)c2)ccc1Cl | 4.05
6 | CCN(CC(=O)NCc1ccc(F)cc1)C(=O)CN1CCN(c2ccccc2OC)CC1 | -44.4
7 | CCN(CC)CCCNC(=O)c1nn(-c2cccc(OC)c2)c(=O)c2ccccc12 | -66.9
8 | Clc1ccc(CN2CCC(Cc3ccccc3)CC2)cc1 | 12.3
9 | c1cncc(-c2nc(-c3ccc4c(c3)OCCO4)cs2)c1 | 9.93
10 | CCCCN1C2CCCC1CC(NC(=O)c1cccc(OC)c1)C2 (stereo not shown) | -2.96
11 | C/C(=N\NC(=O)c1ccccc1)c1ccc(-n2ccnc2)cc1 | 8.54
12 | COc1cc(C)c(CN2CCN(CC(=O)Nc3ccccc3C(=O)NC3CC3)CC2)cc1OC | -87.6
13 | CCC(C)(C)c1ccc(OCCCC[n+]2ccc(C)cc2)c(C(C)(C)CC)c1.[Br-] | -34.5
14 | CCn1c(SCC(=O)Nc2nc(C)cs2)nnc1-c1ccoc1C | 10.4
15 | CCCN1C(=O)c2ccc(C(=O)Nc3ccccc3C(=O)O)cc2C1=O | 18
16 | CCS(=O)(=O)Nc1ccc(C2=NN(C(=O)c3ccco3)C(c3cccc(F)c3)C2)cc1 (stereo not shown) | 0.693
17 | COc1ccc(CN2C3CCCC2CC(NC(=O)c2cccc(F)c2)C3)cc1 (stereo not shown) | -85.9
18 | CN(C)S(=O)(=O)c1cccc(-c2nnc(SCc3ccc4c(c3)OCCO4)o2)c1 | -0.0123
19 | COCCn1c(=N)c(C(=O)NCc2ccco2)cc2c(=O)n3cc(C)ccc3nc21 | -92
20 | O=C(c1ccc(C(F)(F)F)cc1)C1CCCN(Cc2ccncc2)C1 (stereo not shown) | -7.99
21 | CC(C1CC1)N(Cc1ccccc1)C(=S)Nc1ccccc1Cl (stereo not shown) | 3.13
22 | COc1ccc(NC(=S)N(CCc2ccc(OC)c(OC)c2)Cc2ccccn2)cc1 | 0.952

Row | SMILES | hERG current change (%, negative = inhibition) at 1uM [%]
23 | CC(=O)Nc1ccc(S(=O)(=O)Oc2ccc(N3C(=O)C4CCCCC4C3=O)cc2)cc1 (stereo not shown) | 15.5
24 | O=C(NCCCCO)C(F)(F)C(F)(F)C(F)(F)C(=O)NCCCCO | 14.4
25 | CC(C)CCN(C(=O)Nc1ccc(Cl)cc1)C1CCN(C(C)C)CC1 | -57.6
26 | Cc1cc(Cl)ccc1N(CC(=O)NCc1ccc2c(c1)OCO2)S(C)(=O)=O | 3.99
27 | OCC1(CCc2ccccc2)CCCN(C/C=C/c2ccccc2)C1 (stereo not shown) | -53.6
28 | O=C(NCCN1CCOCC1)c1cc([N+](=O)[O-])cc([N+](=O)[O-])c1 | 12.5
29 | O=C(N/N=C/c1c(O)ccc2ccccc12)c1cccc(C(F)(F)F)c1 | 13.9
30 | CSc1ccc(CN2CCN(C(=O)COc3ccc(C)cc3)CC2)cc1.O=C(O)C(=O)O | -19.3
31 | Cc1ccc(C(=O)COC(=O)c2ccc3c(c2)C(=O)N(c2cccc4ncccc24)C3=O)cc1C | 4.09
32 | CC(=O)NCCOc1ccc(C(=O)O)cc1 | 6.2
33 | Cc1cccc2cc(C#N)c(NCCCn3ccnc3)nc12 | -11.1
34 | O=C(CN1CCCc2ccccc21)NCc1ccc2c(c1)OCO2 | 9.15
35 | O=C(c1cccc(C(F)(F)F)c1)C1CCCN(Cc2cccn2-c2ccccn2)C1 (stereo not shown) | -90.4
36 | Cc1ccc(CN2CCN(Cc3ccc(-n4cccn4)cc3)CC2CCO)cc1 (stereo not shown) | -65.5
37 | CN1CCN(CCCNC(=O)c2ccc(CSCc3cccc(Cl)c3)o2)CC1 | 1.54
38 | COCCCn1c(C(=O)N2CCOCC2)cc2c(=O)n3cccc(C)c3nc21 | 1.75
39 | CCOc1ccc(C(=S)N2CCCC2)cc1 | 5.79
40 | O=C(NC1CCCC1)C(c1ccccn1)N(Cc1ccccc1F)C(=O)c1csnn1 (stereo not shown) | 10.7
41 | CC(C)C(C)NC(=O)CSc1nnc(-c2c[nH]c3ccccc23)o1 (stereo not shown) | 4.32
42 | Cc1cc(C)nc(/N=C2\NC(=O)CC3C(=O)NCCN23)n1 (stereo not shown) | 13.1
43 | Cc1nonc1CC(=O)N1CCCC(C(=O)c2cccc(C(F)(F)F)c2)C1 (stereo not shown) | -20.6
